Reference: PubChem BioAssay (EPA / NIEHS)
Several values for one entry are separate records, joined by “and”; a condition that tells them apart may be missing. Equal entries are not always repeated. Activity calls are given as the source filed them. The calls were made as follows: active = hit-call score of the fitted dose curve at least 0.9, where 1 is the maximum; inactive = score below 0.9.

Columns and labels:
[1] = read-out: Matrix Metallopeptidase 1 (MMP1), MMP1 (gene 4312); assay: BSK_BF4T_MMP1: BioMAP Diversity Plus: BF4T Assay for Matrix Metallopeptidase 1 (MMP1) Biomarker Activity (AID 2284270); details: primary human bronchial epithelial cells with fibroblasts
Protocol: (§1) BSK_BF4T is a cell-based, multiplexed-readout assay that uses bronchial epithelial cells and dermal fibroblasts, a human vascular primary cell, with measurements taken at 24 hours after chemical dosing in a microplate: 96-well plate.BSK_BF4T_MMP1 is an assay component measured in the BSK_BF4T assay. It measures MMP-1 antibody related to regulation of gene expression using ELISA technology.Data from the assay component BSK_BF4T_MMP1 was analyzed at the endpoint, BSK_BF4T_MMP1, in the positive analysis fitting direction relative to DMSO as the negative control and baseline of activity. Using a type of binding reporter, gain or loss-of-signal activity can be used to understand protein changes. […]
(§2) The levels of cell surface (or secreted, indicated by the prefix "s") biomarker endpoints were measured by ELISA. Overt cytotoxicity to cells in confluent adherent cultures (all systems other than the BT system) was assessed by measuring total protein levels using sulforhodamine B (SRB) staining in parallel cultures at the time of biomarker measurements, indicated as SRB endpoints. For proliferation assays for adherent cell types, individual cell types are cultured at sub-confluence and relative cell numbers quantified by SRB staining at time points optimized for each system (48 h: 3C and CASM3C systems; 72 h: BT and HDF3CGF systems; 96 h: SAg system). […] Plates were read after 6 h.

[2] = read-out: Matrix Metallopeptidase 3 (MMP3), MMP3 (gene 4314); assay: BSK_BF4T_MMP3: BioMAP Diversity Plus: BF4T Assay for Matrix Metallopeptidase 3 (MMP3) Biomarker Activity (AID 2284271); details: primary human bronchial epithelial cells with fibroblasts
Summary of the method: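 MMP-3 level read by ELISA after 24 h chemical exposure of bronchial epithelial cell/dermal fibroblast co-cultures, fitted upward relative to DMSO. Parallel cultures stained with 0.1% SRB after TCA fixation gauge overt cytotoxicity.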

[3] = read-out: Tissue plasminogen activator (tPA), PLAT (gene 5327); assay: BSK_BF4T_tPA: BioMAP Diversity Plus: BF4T Assay for Tissue plasminogen activator (tPA) Biomarker Activity (AID 2284272); details: primary human bronchial epithelial cells with fibroblasts
Protocol: as §1, with “plate.BSK_BF4T_tPA” for “plate.BSK_BF4T_MMP1”, “tPA” for “MMP-1”, “BSK_BF4T_tPA” for “BSK_BF4T_MMP1”, “BSK_BF4T_tPA,” for “BSK_BF4T_MMP1,”
as §2

[4] = read-out: Plasminogen Activator Inhibitor-1 (PAI1), SERPINE1 (gene 5054); assay: BSK_BF4T_PAI1: BioMAP Diversity Plus: BF4T Assay for Plasminogen Activator Inhibitor-1 (PAI1) Biomarker Activity (AID 2284273); details: primary human bronchial epithelial cells with fibroblasts
Summary of the method: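 PAI-1 levels quantified by ELISA 24 h post-dosing in bronchial epithelial cell plus dermal fibroblast cultures. Signal gain referenced to DMSO baseline. Sulforhodamine B total-protein staining of parallel wells checked cytotoxicity.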

[5] = BSK_BF4T_SRB: Viability Assessment in the BioMAP Diversity Plus: BF4T Assay (AID 2284274); details: primary human bronchial epithelial cells with fibroblasts
Summary of the method: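 Cytotoxicity measured as total protein: cells fixed with 10% TCA, stained with 0.1% SRB, read at 560 nm. Bronchial epithelial/dermal fibroblast co-culture, 24 h after dosing, with positive-direction fitting relative to DMSO.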

[6] = read-out: urokinase Plasminogen Activator (uPA), PLAU (gene 5328); assay: BSK_BF4T_uPA: BioMAP Diversity Plus: BF4T Assay for urokinase Plasminogen Activator (uPA) Biomarker Activity (AID 2284275); details: primary human bronchial epithelial cells with fibroblasts
Summary of the method: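 uPA levels measured by ELISA at 24 hours in BF4T cultures (bronchial epithelial cells plus dermal fibroblasts) and compared with DMSO; cytotoxicity tracked in parallel cultures by sulforhodamine B staining.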

[7] = read-out: Matrix Metallopeptidase 9 (MMP9), MMP9 (gene 4318); assay: BSK_BF4T_MMP9: BioMAP Diversity Plus: BF4T Assay for Matrix Metallopeptidase 9 (MMP9) Biomarker Activity (AID 2284276); details: primary human bronchial epithelial cells with fibroblasts
Protocol: as §1, with “plate.BSK_BF4T_MMP9” for “plate.BSK_BF4T_MMP1”, “MMP-9” for “MMP-1”, “BSK_BF4T_MMP9” for “BSK_BF4T_MMP1”, “BSK_BF4T_MMP9,” for “BSK_BF4T_MMP1,”
as §2

[8] = read-out: Interleukin-8 (IL8), CXCL8 (gene 3576); assay: BSK_IMphg_IL8: BioMAP Diversity Plus: IMphg Assay for Interleukin-8 (IL8) Biomarker Activity (AID 2284277); details: primary human endothelial cells with macrophages
Summary of the method: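 IL-8 levels were measured by ELISA 24 h after dosing in primary human venular endothelial cell–macrophage cultures, referenced to DMSO; parallel SRB staining monitored overt cytotoxicity.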

Measured: AC50

O=C(O)C(F)(F)C(F)(F)C(F)(F)C(F)(F)C(=O)O
inactive: all assays above

C[N+](C)(C)CCCNS(=O)(=O)C(F)(F)C(F)(F)C(F)(F)C(F)(F)C(F)(F)C(F)(F)C(F)(F)C(F)(F)F
active: [2] 52.2 µM and 51.4 µM | [3] 8.18 µM and 7.16 µM | [7] 9.46 µM and 30 µM | [8] 43 µM and 30 µM
inactive: all other assays above
